Assay results as given in PubChem BioAssay (NCATS).
Inconclusive results are not listed. The source made the active and inactive calls. Unless noted, calls follow the shape of the dose curve; as a rule, active = well fitted curve in the direction sought with a large enough effect; inconclusive = small, poorly fitted or top-dose-only effect, or another doubt; inactive = no such curve, though single readings can be large; an effect the other way counts as inactive or inconclusive.

Key:
[1] = target: Lysosomal acid glucosylceramidase (Homo sapiens) (UniProt P04062); test: Glucocerebrosidase-p2 (AID 348; in the data active = potency below about 10 µM; also: potency is read from the fitted curve at half-maximal effect); details: purified GBA, blue fluorogenic substrate, 40 min
How it was run: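 Normal human glucocerebrosidase (0.2 nM) with blue fluorogenic substrate (80 uM final) in citrate/phosphate pH 5.9 with 10mM sodium taurocholate, 0.01% tween-20; 40 min RT, NaOH/glycine stop; fluorescence Ex 365/Em 440; AC50 from a titration from 0.6 nM upwards.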

[2] = AP1 Signaling Pathway (AID 357; active = well fitted curve in either direction with a large enough effect, not every such curve was filed as active; also: % is scaled to controls: 0 for no effect and ±100 for the full control effect); details: ME-180 AP-1-bla reporter, EGF-induced, beta-lactamase ratio, 5 h; at 7.69 µM (top of the series) unless noted
How it was run: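 Modulation of EGF-driven AP-1 transcription was assessed with a beta-lactamase reporter in ME-180 cells. Compound and EC50 EGF were co-incubated 5 hours at 37 °C before 2.5-hour CCF4 loading at room temperature and dual-emission reading.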

[3] = NFAT Signaling Pathway (AID 444; active = well fitted curve in either direction with a large enough effect, not every such curve was filed as active;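 also: carbachol stimulus at about its EC50 of 1 µM final; % is scaled to controls: 0 for no effect and ±100 for the full control effect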); details: Jurkat NFAT-bla M1, carbachol, beta-lactamase ratio, 5 h; at 7.69 µM (top of the series) unless noted
How it was run: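 Read-out: CCF4 FRET ratio (460 nm/530 nm) after 1 h RT dye loading, used for %activity and AC50 from titration series. Cells: Jurkat NFAT-β-lactamase/M1 line, treated with compound plus 1 uM carbachol for 5 h, 37 °C.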

[4] = Stat Signaling Pathway (AID 446; active = well fitted curve in either direction with a large enough effect, not every such curve was filed as active;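 also: ME-180 cervical cancer cells given 40 pM IL-6 alongside compound; SIE-controlled beta-lactamase reporter measured as 460/530 nm FRET emission ratio; % is scaled to controls: 0 for no effect and ±100 for the full control effect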); details: ME-180 SIE beta-lactamase reporter, IL-6 stimulated, 5 h; at 7.69 µM (top of the series) unless noted
How it was run: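 Overnight-plated ME-180 cells bearing a STAT Inducible Element beta-lactamase reporter; 5 h co-exposure to compound and 40 pM IL-6; values normalized to 300 pM IL-6 and 125 nM JAK inhibitor controls.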

[5] = target: Glucocorticoid receptor (Homo sapiens) (UniProt P04150); test: GR-GFP Redistribution (AID 450;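 active = compounds whose dose series gives a full or clear partial fitted curve of increased nuclear translocation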; also: potency is read from the fitted curve at half-maximal effect); details: U2OS GR-GFP nuclear translocation, laser cytometry, 2 h
[6] = target: Glucocorticoid receptor (Homo sapiens) (UniProt P04150); test: GR-EFC Redistribution (AID 451; calls by dose curve; also: potency is read from the fitted curve at half-maximal effect); details: CHO-K1 GR-EFC translocation, beta-gal luminescence, 2 h
How it was run: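 Translocation of GR-ED fusion to nuclear EA restores b-gal, read by luminescence after 1 h room-temperature detection. Engineered CHO-K1 biosensor cells, 1,000/well, exposed 2 h at 37 C to titrations up to 46 uM final.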

[7] = target: Mitogen-activated protein kinase 10 (Mus musculus) (UniProt Q61831); test: JNK3 AlphaScreen Assay (AID 530; active = well fitted curve in either direction with a large enough effect, not every such curve was filed as active;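 also: kinase came from lysate of stimulated human HepG2 cells; signal reports phosphorylation of biotinylated GST-cJun 1-79 at Ser73 with 10 µM ATP; % is scaled to controls: 0 for no effect and ±100 for the full control effect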); details: JNK3 lysate, c-Jun phosphorylation; series mostly up to 57.1 µM
How it was run: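 Kinase buffer: 20 mM Tris-HCl pH 7.6, 10 mM MgCl2, 1 mM DTT, 0.1 mM Na3VO4, 0.01% Tween-20; ATP 10 uM. Substrate biotin-GST-cJun(1-79), enzyme from activated HepG2 lysates. Detection by Ser73 phospho-antibody AlphaScreen.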

[8] = target: 3',5'-cyclic-AMP phosphodiesterase 4B (Homo sapiens) (UniProt Q07343); test: qHTS Assay for Inhibitors of PDE-IV (AID 607; active = well fitted activation curve with a large enough effect in the main read-out, with a control signal flat, not every such curve was filed as active; also: % of control where 0% means no effect); details: HEK293 ACTOne CNG channel cells, membrane potential fluorescence; series mostly up to 22.9 µM
How it was run: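 Live HEK293 cells with a modified cyclic nucleotide-gated (CNG) channel report intracellular cAMP via membrane-potential dye fluorescence (ex 535/em 590 nm). Endogenous PDE-IV was targeted. Compounds were tested at up to 22.9 uM final; RO 20-1724 100 uM served as control.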

[9] = target: Cytochrome P450 3A4 (Homo sapiens) (UniProt P08684); test: qHTS Assay for Inhibitors and Substrates of Cytochrome P450 3A4 (AID 884); details: recombinant CYP3A4, Luciferin-PPXE luminescence; series mostly up to 57.1 µM; also: potency is read from the fitted curve at half-maximal effect; nearly all actives have a fitted effect of over 50% in size
How it was run: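 Luminescent readout of luciferin produced by CYP3A4 (20 nM) dealkylation of Luciferin-PPXE, 25 uM (its KM). NADPH-driven reaction ran 60 min at RT after 10 min compound preincubation; data scaled to 57 uM ketoconazole as 100% inhibition.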

[10] = target: Cytochrome P450 3A4 (Homo sapiens) (UniProt P08684); test: qHTS Assay for Activators of Cytochrome P450 3A4 (AID 885); details: recombinant CYP3A4, Luciferin-PPXE luminescence, 60 min; series mostly up to 57.1 µM; also: nearly all actives have a fitted effect of over 65% in size
How it was run: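 Using 20nM recombinant human CYP3A4 in potassium phosphate (200mM), substrate Luciferin-PPXE at 25uM, luminescent luciferin detection followed a 60-min RT NADPH reaction; data scaled to 57 uM ketoconazole.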

[11] = target: Cytochrome P450 2D6 (Homo sapiens) (UniProt P10635); test: qHTS Assay for Inhibitors and Substrates of Cytochrome P450 2D6 (AID 891); details: recombinant CYP2D6, luciferin-ME EGE luminescence; series mostly up to 57.1 µM; also: potency is read from the fitted curve at half-maximal effect; nearly all actives have a fitted effect of over 60% in size
How it was run: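 Luminescent read-out of luciferin formed by 5 nM human CYP2D6 demethylating 30 uM Luciferin-ME EGE (Km level) over 60 min at room temperature after NADPH regeneration addition. Data normalized to full inhibition by 1.43 uM quinidine.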

[12] = qHTS Assay for Lipid Storage Modulators (AID 1519; calls by dose curve); details: Drosophila S3 cells, BODIPY lipid droplet/cell ratio, laser cytometry, cells loaded with oleic acid; for activity change, negative = inhibition: at 57.5 µM (top of the series)
How it was run: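 Cells seeded at 5,000 per well were treated with compounds over a concentration series and loaded with oleic acid (400 uM, as added). Lipid droplet fluorescence (488 nm excitation, 500-530 nm channel) was read by laser-scanning cytometry and normalized to 20 uM Triacsin C.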

[13] = target: Dual specificity protein kinase CLK4 (Homo sapiens) (UniProt Q9HAZ1); test: qHTS Assay for Inhibitors of CDC-like Kinase 4 (Kinase-Glo Assay) (AID 1770); details: recombinant Clk4, Kinase-Glo ATP depletion luminescence; series mostly up to 66.7 µM; also: nearly all actives have a fitted effect of over 65% in size; also: potency is read from the fitted curve at half-maximal effect
How it was run: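 25 nM Clk4 with 100 uM RS repeat peptide and 1 uM ATP (final) in Tris pH7.5, 10 mM MgCl2, 4.5 h at room temperature. Remaining ATP measured by Kinase-Glo luciferase luminescence.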

[14] = target: Dual specificity protein kinase CLK4 (Homo sapiens) (UniProt Q9HAZ1); test: qHTS Assay for Inhibitors of CDC-like Kinase 4 (ADP-FP Assay) (AID 1795); details: Transcreener ADP fluorescence polarization; series mostly up to 50 µM; also: nearly all actives have a fitted effect of over 60% in size; also: potency is read from the fitted curve at half-maximal effect
How it was run: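 Recombinant Clk4 (6.25 nM) phosphorylated 100 uM RS repeat peptide with 1 uM ATP in 25 mM Tris pH 7.5, 10 mM MgCl2, 0.5 mM EGTA, 2.5 mM DTT, 0.01% Triton X-100 for 1 h. ADP was detected by Transcreener ADP2 competitive fluorescence polarization after 30 min at room temperature.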

[15] = target: Ubiquitin carboxyl-terminal hydrolase 1 (Homo sapiens) (UniProt O94782); test: Inhibitors of USP1/UAF1: Pilot qHTS (AID 504865); details: purified USP1/UAF1, Ub-rhodamine cleavage fluorescence; series mostly up to 54.9 µM;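 also: rhodamine fluorescence freed from ubiquitin-rhodamine substrate followed over time; top concentration of the series differs between compounds; % is scaled to controls: 0 for no effect and ±100 for the full control effect; nearly all actives have a fitted effect of over 35% in size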
How it was run: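 USP1/UAF1 complex at 1 nM preincubated 15 min at room temperature with compound, then Ub-Rho substrate added at 150 nM final. Fluorescence (480/540 nm) read kinetically in 50 mM HEPES pH 7.8, 0.5 mM EDTA, 1 mM TCEP, 0.1 mg/ml BSA, 0.01% Tween-20.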

[16] = Primary qHTS for small molecule stabilizers of the endoplasmic reticulum resident proteome: Secreted ER Calcium Modulated Protein (SERCaMP) assay (AID 1508630); details: SH-SY5Y GLuc-SERCaMP (Gaussia luciferase released on ER calcium loss) secretion, thapsigargin, luminescence; series mostly up to 38.4 µM; also: % is scaled to controls: 0 for no effect and ±100 for the full control effect
How it was run: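 The SH-SY5Y reporter protocol was run at 3 concentrations up to 38.3 uM (primary) or 11 concentrations (follow-up): 16 h compound, 100 nM thapsigargin for 4 h, then extracellular luciferase luminescence.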

[17] = target: Cytochrome P450 1A2 (Homo sapiens) (UniProt P05177); test: p450-cyp1a2 (AID 410; calls by dose curve; also: potency is read from the fitted curve at half-maximal effect); details: recombinant CYP1A2, luciferin-ME demethylation, luminescence; series mostly up to 57 µM
How it was run: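 Read-out is luminescence from luciferin produced by CYP1A2 demethylation of Luciferin-ME (100uM, at Km). Detection reagent stopped the 60 min NADPH-dependent reaction; signals were normalized to 57 uM furafylline.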

[18] = target: Dual specificity protein kinase CLK4 (Homo sapiens) (UniProt Q9HAZ1); test: qHTS Assay for Inhibitors of CDC-like Kinase 4 (ADP-Glo Assay) (AID 1771); details: recombinant CLK4, ADP-Glo luminescence; series mostly up to 80 µM; also: % is scaled to controls: 0 for no effect and ±100 for the full control effect; nearly all actives have a fitted effect of over 70% in size
How it was run: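 In this ADP-Glo format, 1 uM ATP and 100 uM RS peptide served as substrates for 25 nM Clk4 in Mg2+/EGTA/DTT/Triton buffer; reactions ran 1 hr at room temperature before luminescent ADP quantification.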

[19] = qHTS Assay for Identification of Small Molecule Agonists for Hypoxia Response Element Signaling Pathway (AID 914; active = well fitted activation curve with a large enough effect in the signal ratio, with a control signal flat, not every such curve was filed as active; the % refers to the signal ratio; also: % of control where 0% means no effect); details: ME-180 (cervical carcinoma) HRE-bla reporter, beta-lactamase ratio, CoCl2, 17 h; activation: stronger effect = higher value
How it was run: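 qHTS titration; ME-180 HRE-bla cells; EC50 CoCl2 co-treatment, 17 h at 37 degrees Celsius; CCF4 dye, ex 405nm, em 460nm and 530nm; %Activity from ratio; AC50.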

[20] = measured here: cell count channel max response
[21] = measured here: lipid channel max response

Sequence of Glucocorticoid receptor (Homo sapiens) (P04150 whole entry, looked up, the tested form may be a part): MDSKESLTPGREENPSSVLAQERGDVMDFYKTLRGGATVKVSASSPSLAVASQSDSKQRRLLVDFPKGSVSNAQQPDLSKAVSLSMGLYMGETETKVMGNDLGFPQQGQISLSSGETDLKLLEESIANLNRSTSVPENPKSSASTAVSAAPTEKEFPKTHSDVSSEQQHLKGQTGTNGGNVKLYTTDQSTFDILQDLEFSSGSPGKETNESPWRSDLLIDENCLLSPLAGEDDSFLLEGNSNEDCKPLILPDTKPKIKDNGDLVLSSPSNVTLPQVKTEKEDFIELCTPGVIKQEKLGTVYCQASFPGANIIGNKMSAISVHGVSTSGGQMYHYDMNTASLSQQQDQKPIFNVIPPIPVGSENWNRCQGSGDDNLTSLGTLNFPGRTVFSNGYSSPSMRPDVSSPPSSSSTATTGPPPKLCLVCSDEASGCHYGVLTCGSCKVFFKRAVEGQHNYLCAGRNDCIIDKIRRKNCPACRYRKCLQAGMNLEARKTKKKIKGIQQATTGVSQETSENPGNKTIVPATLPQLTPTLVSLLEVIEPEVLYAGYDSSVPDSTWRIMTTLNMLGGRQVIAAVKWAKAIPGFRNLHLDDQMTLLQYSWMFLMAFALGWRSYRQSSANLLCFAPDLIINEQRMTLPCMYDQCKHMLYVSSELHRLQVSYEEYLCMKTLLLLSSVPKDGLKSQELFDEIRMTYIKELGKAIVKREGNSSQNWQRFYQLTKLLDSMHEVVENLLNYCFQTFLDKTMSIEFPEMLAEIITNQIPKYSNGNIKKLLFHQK
Sequence of Lysosomal acid glucosylceramidase (Homo sapiens) (P04062 whole entry, looked up): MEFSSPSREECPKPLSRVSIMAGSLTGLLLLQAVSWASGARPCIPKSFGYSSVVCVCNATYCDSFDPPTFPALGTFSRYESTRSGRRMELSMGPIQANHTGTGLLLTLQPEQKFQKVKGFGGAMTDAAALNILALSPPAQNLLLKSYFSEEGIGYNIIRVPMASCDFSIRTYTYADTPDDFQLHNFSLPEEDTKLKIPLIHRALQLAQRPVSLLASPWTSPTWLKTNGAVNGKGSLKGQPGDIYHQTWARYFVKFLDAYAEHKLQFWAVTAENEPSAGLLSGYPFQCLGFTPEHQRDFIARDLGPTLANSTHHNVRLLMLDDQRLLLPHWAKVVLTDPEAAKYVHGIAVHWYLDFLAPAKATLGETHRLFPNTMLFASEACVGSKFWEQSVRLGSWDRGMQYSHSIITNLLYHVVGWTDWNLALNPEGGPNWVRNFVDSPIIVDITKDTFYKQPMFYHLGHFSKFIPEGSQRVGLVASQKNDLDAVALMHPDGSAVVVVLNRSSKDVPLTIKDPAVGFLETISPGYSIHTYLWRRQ
Sequence of Ubiquitin carboxyl-terminal hydrolase 1 (Homo sapiens) (O94782 whole entry, looked up): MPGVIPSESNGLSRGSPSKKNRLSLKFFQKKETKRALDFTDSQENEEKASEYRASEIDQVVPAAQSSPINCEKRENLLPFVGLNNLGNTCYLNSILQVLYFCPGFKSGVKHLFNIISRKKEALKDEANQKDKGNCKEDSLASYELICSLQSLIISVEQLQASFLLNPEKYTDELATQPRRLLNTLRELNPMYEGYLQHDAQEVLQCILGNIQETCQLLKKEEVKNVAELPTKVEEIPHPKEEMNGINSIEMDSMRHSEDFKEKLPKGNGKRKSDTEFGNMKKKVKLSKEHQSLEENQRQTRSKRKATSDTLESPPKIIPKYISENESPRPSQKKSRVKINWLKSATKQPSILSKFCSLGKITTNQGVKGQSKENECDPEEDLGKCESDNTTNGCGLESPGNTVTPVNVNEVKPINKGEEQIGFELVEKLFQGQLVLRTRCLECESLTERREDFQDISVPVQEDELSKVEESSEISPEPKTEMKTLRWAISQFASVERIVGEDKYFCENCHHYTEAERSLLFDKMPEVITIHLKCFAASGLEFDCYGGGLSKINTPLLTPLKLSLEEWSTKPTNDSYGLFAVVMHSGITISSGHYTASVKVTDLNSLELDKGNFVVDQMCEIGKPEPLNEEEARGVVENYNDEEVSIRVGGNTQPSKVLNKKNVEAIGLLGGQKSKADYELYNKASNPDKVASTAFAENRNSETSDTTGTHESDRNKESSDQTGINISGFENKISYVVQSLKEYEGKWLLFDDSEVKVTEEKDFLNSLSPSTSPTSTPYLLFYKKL
Sequence of Cytochrome P450 1A2 (Homo sapiens) (P05177 whole entry, looked up): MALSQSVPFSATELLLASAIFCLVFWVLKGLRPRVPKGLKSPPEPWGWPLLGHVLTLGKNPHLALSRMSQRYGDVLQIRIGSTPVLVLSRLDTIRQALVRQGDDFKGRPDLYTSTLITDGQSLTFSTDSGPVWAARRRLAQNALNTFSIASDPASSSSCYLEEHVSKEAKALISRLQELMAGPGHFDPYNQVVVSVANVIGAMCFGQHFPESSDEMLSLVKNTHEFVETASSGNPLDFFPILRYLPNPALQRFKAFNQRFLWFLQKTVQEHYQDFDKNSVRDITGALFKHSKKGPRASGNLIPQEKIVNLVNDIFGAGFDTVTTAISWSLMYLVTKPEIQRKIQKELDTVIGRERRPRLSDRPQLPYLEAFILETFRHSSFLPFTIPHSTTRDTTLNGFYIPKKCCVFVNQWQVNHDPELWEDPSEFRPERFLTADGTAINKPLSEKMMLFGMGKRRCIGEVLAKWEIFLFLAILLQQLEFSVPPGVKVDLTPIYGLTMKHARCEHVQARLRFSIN
Sequence of 3',5'-cyclic-AMP phosphodiesterase 4B (Homo sapiens) (Q07343 whole entry, looked up): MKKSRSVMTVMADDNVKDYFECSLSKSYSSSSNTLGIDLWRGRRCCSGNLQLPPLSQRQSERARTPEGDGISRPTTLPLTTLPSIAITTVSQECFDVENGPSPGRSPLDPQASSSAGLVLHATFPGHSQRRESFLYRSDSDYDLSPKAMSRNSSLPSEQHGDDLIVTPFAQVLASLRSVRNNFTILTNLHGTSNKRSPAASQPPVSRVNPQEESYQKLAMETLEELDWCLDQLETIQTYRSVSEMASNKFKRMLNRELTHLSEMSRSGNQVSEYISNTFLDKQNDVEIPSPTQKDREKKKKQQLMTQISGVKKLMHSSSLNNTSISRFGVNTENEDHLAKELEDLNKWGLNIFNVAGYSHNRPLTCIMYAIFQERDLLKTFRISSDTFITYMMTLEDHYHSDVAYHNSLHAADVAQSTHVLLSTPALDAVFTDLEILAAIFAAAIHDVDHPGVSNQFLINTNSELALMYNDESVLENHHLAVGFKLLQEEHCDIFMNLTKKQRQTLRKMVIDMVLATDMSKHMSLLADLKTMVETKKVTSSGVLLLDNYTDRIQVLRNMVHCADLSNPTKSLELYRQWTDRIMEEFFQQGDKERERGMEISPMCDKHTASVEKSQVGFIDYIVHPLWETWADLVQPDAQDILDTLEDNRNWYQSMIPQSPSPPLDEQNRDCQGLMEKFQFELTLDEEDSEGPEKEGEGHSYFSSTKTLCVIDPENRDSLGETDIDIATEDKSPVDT
Sequence of Cytochrome P450 3A4 (Homo sapiens) (P08684 whole entry, looked up): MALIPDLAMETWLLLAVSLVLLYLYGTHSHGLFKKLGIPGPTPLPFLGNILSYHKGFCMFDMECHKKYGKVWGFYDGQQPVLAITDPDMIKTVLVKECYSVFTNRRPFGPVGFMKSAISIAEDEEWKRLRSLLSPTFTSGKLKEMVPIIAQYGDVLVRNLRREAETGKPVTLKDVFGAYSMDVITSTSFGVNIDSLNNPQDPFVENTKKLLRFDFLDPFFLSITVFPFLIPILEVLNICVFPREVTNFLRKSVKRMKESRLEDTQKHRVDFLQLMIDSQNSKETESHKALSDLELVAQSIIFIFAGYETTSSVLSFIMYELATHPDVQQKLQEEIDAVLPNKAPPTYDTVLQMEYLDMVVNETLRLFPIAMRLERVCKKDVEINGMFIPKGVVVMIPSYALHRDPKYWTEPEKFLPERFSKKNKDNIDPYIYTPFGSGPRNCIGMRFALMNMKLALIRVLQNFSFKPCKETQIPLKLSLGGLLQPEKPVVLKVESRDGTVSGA
Sequence of Dual specificity protein kinase CLK4 (Homo sapiens) (Q9HAZ1 whole entry, looked up): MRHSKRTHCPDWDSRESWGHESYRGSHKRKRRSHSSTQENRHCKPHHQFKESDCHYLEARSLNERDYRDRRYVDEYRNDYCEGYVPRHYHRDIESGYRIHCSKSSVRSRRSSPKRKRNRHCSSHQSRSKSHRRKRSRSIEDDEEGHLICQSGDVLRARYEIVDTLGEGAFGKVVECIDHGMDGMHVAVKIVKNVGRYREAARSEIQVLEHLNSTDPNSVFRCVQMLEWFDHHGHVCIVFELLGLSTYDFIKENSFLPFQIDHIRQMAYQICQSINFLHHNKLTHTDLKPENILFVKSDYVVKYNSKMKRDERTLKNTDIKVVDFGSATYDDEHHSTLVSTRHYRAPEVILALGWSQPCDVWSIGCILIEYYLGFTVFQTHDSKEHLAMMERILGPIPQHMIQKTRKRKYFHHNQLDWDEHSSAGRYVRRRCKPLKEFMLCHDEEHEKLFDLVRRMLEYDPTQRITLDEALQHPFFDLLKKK
Sequence of Cytochrome P450 2D6 (Homo sapiens) (P10635 whole entry, looked up): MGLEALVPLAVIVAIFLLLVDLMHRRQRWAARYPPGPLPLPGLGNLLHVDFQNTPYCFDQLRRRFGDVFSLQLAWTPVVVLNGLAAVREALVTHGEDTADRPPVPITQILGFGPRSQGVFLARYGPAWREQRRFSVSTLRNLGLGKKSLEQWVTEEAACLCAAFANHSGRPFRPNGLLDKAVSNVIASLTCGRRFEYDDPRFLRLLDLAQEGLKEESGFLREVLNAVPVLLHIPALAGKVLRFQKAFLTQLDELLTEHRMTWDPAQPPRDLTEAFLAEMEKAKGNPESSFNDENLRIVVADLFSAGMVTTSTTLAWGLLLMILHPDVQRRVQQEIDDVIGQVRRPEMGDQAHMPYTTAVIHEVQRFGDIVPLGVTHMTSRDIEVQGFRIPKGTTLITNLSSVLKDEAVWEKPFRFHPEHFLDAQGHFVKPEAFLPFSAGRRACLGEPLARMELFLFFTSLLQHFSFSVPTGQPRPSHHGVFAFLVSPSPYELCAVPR

SMILES: CN1CCN(c2ncnc3ccc(-c4ccc5c(c4)OCO5)cc23)CC1
- Potency [1]: > 11.4 µM (inactive)
- activity change, negative = inhibition [2]: -24.4% (inactive)
- activity change, negative = inhibition [3]: -20.4% (inactive)
- activity, negative = inhibition [4]: 6.89% (inactive)
- Potency [5]: > 46 µM (inactive)
- Potency [6]: > 46 µM (inactive)
- outcome [7]: inactive
- Potency [8]: inactive
- Potency [9]: 7.94 µM (active)
- Potency [10]: inactive
- Potency [11]: 0.251 µM (active)
- activity change, negative = inhibition [12]: 4.95% (inactive)
- max response [12, 20]: 4.86%
- max response [12, 21]: 5.74%
- Potency [13]: 0.282 µM (active)
- Potency [14]: 0.158 µM (active)
- Potency [15]: inactive
- Potency [16]: inactive

SMILES: CN(C)Cc1ccccc1-c1nc(N(C)C)c2ccccc2n1
- Potency [1]: > 11.4 µM (inactive)
- activity change, negative = inhibition [2]: 19.8% (inactive)
- Potency [17]: 1.26 µM (active)
- activity change, negative = inhibition [3]: 13.2% (inactive)
- activity, negative = inhibition [4]: 28.7% (inactive)
- Potency [5]: > 46 µM (inactive)
- Potency [6]: > 46 µM (inactive)
- outcome [7]: inactive
- Potency [11]: 2.51 µM (active)
- activity change, negative = inhibition [12]: -2.91% (inactive)
- max response [12, 20]: 9.81%
- max response [12, 21]: 6.7%
- Potency [13]: inactive
- Potency [14]: inactive
- Potency [15]: inactive
- Potency [16]: inactive

SMILES: COc1ccc(-n2c(=O)c(-c3cn(C)c4ccccc34)nc3cnc(N4CCOCC4)nc32)cc1
- Potency [1]: > 11.4 µM (inactive)
- activity change, negative = inhibition [2]: 11.1% (inactive)
- Potency [17]: 31.6 µM (active)
- activity change, negative = inhibition [3]: -2.62% (inactive)
- activity, negative = inhibition [4]: 3.33% (inactive)
- Potency [5]: > 9.22 µM (inactive)
- Potency [6]: > 46 µM (inactive)
- outcome [7]: inactive
- Potency [8]: inactive
- activity change, negative = inhibition [12]: 7.4% (inactive)
- max response [12, 20]: 4.27%
- max response [12, 21]: 9.94%
- Potency [18]: inactive
- Potency [14]: inactive
- Potency [15]: inactive
- Potency [16]: inactive

SMILES: CCNc1ncc2ncc(=O)n(Cc3cccs3)c2n1
- Potency [17]: 2 µM (active)
- activity change, negative = inhibition [3]: -8.48% (inactive)
- activity, negative = inhibition [4]: -24.4% (inactive)
- Potency [5]: > 9.22 µM (inactive)
- Potency [6]: > 46 µM (inactive)
- outcome [7]: inactive
- Potency [8]: inactive
- Potency [10]: inactive
- activation [19]: -28.8% (inactive)
- activity change, negative = inhibition [12]: 5.21% (inactive)
- max response [12, 20]: 12.7%
- max response [12, 21]: 16.4%
- Potency [13]: 3.16 µM (active)
- Potency [14]: 5.01 µM (active)
- Potency [15]: inactive
- Potency [16]: inactive

SMILES: COc1ccc(-n2c(=O)cnc3cnc(N4CCOCC4)nc32)cc1
- Potency [1]: > 11.4 µM (inactive)
- activity change, negative = inhibition [2]: 4.95% (inactive)
- activity change, negative = inhibition [3]: 1.82% (inactive)
- activity, negative = inhibition [4]: -10.3% (inactive)
- Potency [5]: > 9.22 µM (inactive)
- Potency [6]: > 46 µM (inactive)
- outcome [7]: inactive
- Potency [8]: inactive
- activity change, negative = inhibition [12]: 6.91% (inactive)
- max response [12, 20]: 0.0679%
- max response [12, 21]: 8.45%
- Potency [13]: 28.2 µM (active)
- Potency [15]: inactive
- Potency [16]: inactive
